ERK EGF block: qHTS Assay for Inhibitors of the ERK Signaling Pathway using a Homogeneous Screening Assay; Stimulation with EGF; HEK293-V1b, EGF-stimulated phospho-ERK AlphaScreen; Potency, µM (series often up to 11.5 µM), for inactives: at the highest dose activity change, negative = inhibition, hits mostly inhibitors; 130,000 tested, 0.41% active; AID 1454, 2008; active means well fitted inhibition curve with a large enough effect;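 further: plate controls were stimulated vehicle wells for no effect and unstimulated vehicle basal for full effect; nearly all actives have a fitted effect of over 55% in size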
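After overnight plating in 1% FBS, HEK293-V1b cells received test compound for half an hour, then a 5 min pulse of EGF (25 nM); ERK phosphorylation in lysates was read by bead-based AlphaScreen.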
* marks the source's active call; other numbers are inactive results; ! = not active in a repeat; [ ] = remark or other dose. Only a selection was taken, and hits are over-represented in it overall. Potency means the concentration at half of the fitted maximal effect.

SMILES	ERK EGF block
CCOC(=O)c1ccc(Nc2ncnc3ccccc23)cc1	-7%
O=C(Nc1ccc(Nc2ccccc2)cc1)Nc1ccccc1Cl	28µM*
Cc1ccc(NC(=O)/C=C/c2ccc3c(c2)OCO3)cc1S(=O)(=O)N1CCOCC1	28µM*
CCCCCCN1C=C/C(=C\C=C(C#N)C#N)c2ccccc21	14µM*
O=C(O)c1ccccc1C(=O)NCCc1c(C(=O)O)[nH]c2ccc(Cl)cc12	-1%[57.5 µM]
CCC1=C2CC[C@H]3C(=O)N(c4ccccc4)C(=O)[C@H]3[C@H]2[C@@]2(C)C(=O)N(CC(=O)OC)C(=O)N2C1=O	-5%
NC(=O)CC[C@@H]1NC(=O)[C@H](Cc2ccccc2)NC(=O)[C@H](Cc2ccc(O)cc2)NC(=O)[C@@H](N)CSSC[C@@H](C(=O)N2CCC[C@H]2C(=O)N[C@@H](CCCN=C(N)N)C(=O)NCC(N)=O)NC(=O)[C@H](CC(N)=O)NC1=O	1%
O=C(Nc1ccc(Cl)cc1)Nc1ccccc1Sc1ncc([N+](=O)[O-])s1	-3%[57.5 µM]
Cc1cc(C(=O)CSc2nc3ccccc3[nH]2)c(C)n1Cc1ccco1	18µM*
O=C1C(Nc2ccc(O)cc2)=C/C(=N/S(=O)(=O)c2cccs2)c2ccccc21	18µM*
COc1ccc(OCCn2nnc(-c3ccc(Cl)cc3)n2)cc1	4%
CC1CCCN(C2=C(NS(=O)(=O)c3ccc(Cl)cc3)C(=O)c3ccccc3C2=O)C1 (stereo not given)	10µM*
NC(=NCCCCCCN=C(N)/N=C(\N)Nc1ccc(Cl)cc1)/N=C(\N)Nc1ccc(Cl)cc1	22µM*!
CC1CC(=O)NN1C(=O)c1ccccc1 (stereo not given)	-8%[57.5 µM]
CCCn1c(C)nc2c(NCCN3CCCC3)nc(C)nc21	0%
COc1cc(OC)c2c(c1C(CCN1CCOCC1)c1ccc(N(C)C)cc1)OC(=O)CC2c1ccc(N(C)C)cc1 (stereo not given)	-6%[57.5 µM]
CN=c1scc(-c2ccccc2F)n1/N=C/c1ccc(O)c(O)c1O	28µM*
Cc1cccc[n+]1CCCCCCCCCC[n+]1ccccc1C	-8%
CCc1ccc(NC(=O)COc2ccc(Br)cn2)cc1	-7%
Cc1cnc(C)c(N2CCN(Cc3nc(-c4ccc(C)o4)oc3C)CC2)n1	-17%
C=CCC(CC(O)COCCC)C(=O)NNC(=S)Nc1ccccc1 (stereo not given)	9%[57.5 µM]
COC(=O)c1ccc(C(NC(=O)OCc2ccccc2)/C(=C/[C@@H](C)C(=O)Nc2ccccc2)c2cccnc2)cc1 (stereo not given in full)	-2%
CN(C(=O)c1coc(=O)c2ccccc12)c1ccccc1Cl	8%
O=C(NO)c1ccccc1C(F)(F)F	5%
CCN1C(=C(C#N)C#N)C=Cc2ccccc21	-5%
SMILES	ERK EGF block
O=C(Nc1cccc(F)c1)N1CC2(CCN(C(=O)c3cccc(F)c3)CC2)C1	0%
COc1ccc(-c2nc(-c3cccc([N+](=O)[O-])c3O)cc(=O)o2)cc1OC	2%
O=c1c2[nH]c3ccc(F)cc3c2ncn1CCC1=CCCCC1	-1%[57.5 µM]
COC(=O)[C@@]1(Cc2ccccc2)[C@H]2c3cc(C(=O)N(C)C)n(Cc4ccc(O)c(OC)c4)c3C[C@H]2CN1C(=O)c1ccccc1	3%
CSc1nnc(SC)nn1	-4%
Cc1cc(F)c(F)c(C(=O)N2C(C)CCCC2C)c1Cl (stereo not given)	-1%
O=C(O)Cc1sc(Nc2ccc(F)cc2)nc1-c1cccs1	0%
CC(=C1C(=O)c2ccccc2C1=O)N1CCN(c2ccc(F)cc2)CC1	0%[57.5 µM]
CC(C)C[C@H](NC(=O)c1[nH]cnc1C(=O)Nc1ccc(CNC(=O)OC(C)(C)C)cc1)C(=O)OCc1ccccc1	-12%[57.5 µM]
C[C@@](Cc1ccccc1)(NC(=O)CN)c1ccccc1	0%
COCC1=C2c3ccccc3[C@@H]3CNC(=O)C3(C(=O)OC)C[C@@H]2n2c(=O)n(-c3ccccc3)c(=O)n2C1 (stereo not given in full)	-13%
Clc1cncc(Cl)c1NNc1c2ccccc2nc2ccccc12	13µM*
OCC1OC([S-])[C@H](O)C(O)C1O.[Au+] (stereo not given in full)	-14%
Cc1oc(-c2cccc3ccccc23)nc1CN1CCN(c2ncnc3ccccc23)CC1	32µM*
C[C@@H](C(=O)Nc1ccc2ccccc2c1)[C@@H]1C[C@@]1(C)[C@@H](NS(=O)(=O)c1ccc2ccccc2c1)c1ccccc1	2%
COc1ccc2c(c1OC)OCC(c1ccc(OC)c(OC)c1OC)C2 (stereo not given)	25%
COc1ccc2c(c1)c1ccc3c(c1n2C)C(=O)C=CC3=O	32µM*
CC(=O)c1cnc(Nc2ccc(C)cc2)s1	-5%
Cc1ccc(N2CC(=O)N(CC(=O)O)C2=O)cc1	-7%
COc1ccc2nc(/C=N/NC(=O)[C@@H]3CCCN3C(=O)OC(C)(C)C)ccc2c1	-5%[57.5 µM]
COc1cccc(Nc2ncc3nc(CCc4ccccc4)c(=O)n(C[C@H]4CCCO4)c3n2)c1	-2%
CC(C)(C)NC(=O)Cc1ccc(Cl)c(Cl)c1	2%
COc1ccc(CCNc2ncnc3cc(OC)c(OC)cc23)cc1OC	28µM*
CCN(CC)S(=O)(=O)c1ccc(O)c(C(=O)OCC(=O)Nc2ccc(OC(F)(F)F)cc2)c1	-3%
Oc1c(N=NC(=S)Nc2ccccc2F)c2ccccc2n1Cc1ccccc1Cl	14µM*
SMILES	ERK EGF block
CN=C1S/C(=C\c2ccc(N3CCOCC3)cc2C)C(=O)N1C	0%
Oc1cc2c(cc1C(c1ccc(Br)cc1)N1CCCC1)OCO2 (stereo not given)	4%
COc1cc(C(=S)N2CCOCC2)cc(OC)c1O	-13%[57.5 µM]
Cc1cccc(C(=O)Nc2ccc(N3CCN(S(C)(=O)=O)CC3)cc2)c1	-2%
C=C[C@](C)(O)CCC=C(C)C	30%
O=C(Nc1ccc(CN2CCOCC2)cc1)c1ccc(-c2ccc(Cl)cc2Cl)o1	25µM*
COC(=O)N1CCC2(CCN(C(=O)Nc3ccccc3)CC2)CC1	-2%
Cc1[nH]n(-c2ccccc2)c(=O)c1N=Nc1ccccc1	16µM*
O=[N+]([O-])c1ccc(COc2ccc(-c3[nH]ncc3-c3ccc(Cl)cc3)c(O)c2)cc1	6%
Cc1cccc(CNc2nc(-c3cccnc3)nc3ccccc23)c1	32µM*
Nc1ccccc1SSc1ccccc1N	27%[57.5 µM]
NC(=O)c1ccc(N=Nc2c(-c3ccccc3)[nH]n(-c3ccccc3)c2=O)cc1	-7%
COc1cccc(-c2cc(NCc3cccs3)ncn2)c1	18%
Cc1ccc(SC[C@H](c2ccccc2)N2CCN(CC(C)C)CCC2=O)cc1	32µM*
CCCC(=O)OCC(=O)Nc1ccc(N=Nc2ccccc2)cc1	-3%
O=[N+]([O-])c1ccc2ccn(C3OCC(O)C(O)C3O)c2c1 (stereo not given)	-4%
CN(C)c1ccc(C=NC(CO)C(O)c2ccc([N+](=O)[O-])cc2)cc1 (stereo not given)	11%[57.5 µM]
Cc1ncc([N+](=O)[O-])n1C[C@H](O)CCl	-1%[25.7 µM]
CCN(CC(=O)NCCC1=CCCCC1)S(=O)(=O)c1ccccc1	-4%[57.5 µM]
Nc1c2ccccc2nc2ccccc12	10%
CC(=O)N1CCC[C@@]2(CCN(C(=O)Nc3cccc(C#N)c3)C2)C1	-3%
O=C(Nc1ccc(F)cc1F)N1CCN(CCc2ccccc2)CC1	-3%[57.5 µM]
Cc1cc2ccccn2c1C(=O)c1cccc([N+](=O)[O-])c1	6%
